Screening results deposited in PubChem by several laboratories.
Most compounds without a hit are left out; they make up all but 4% or so of the library.
Peg3 promoter – Peg3 promoter activity inhibition | HeLa PEG-Prom luciferase reporter, luminescence, overnight | inhibition, % at 20 µM | 1.7% of 360,000 active;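 active = inhibition of at least 50% at 20 µM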
TROY signal inh – TROY signaling inhibition | Q293 LMP1-TROYcd NF-kB luciferase reporter, 4 h | inhibition, % at 10 µM | 0.98% of 360,000 active | AID 1347056;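 active = compounds whose plate-normalised and pattern-corrected inhibition of the luciferase reporter signal at the single screening dose is 50% or more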
HIF-2a block – inhibitors of HIF-2a | 786-0 RCC cells HIF-2a reporter, luciferase luminescence, overnight | inhibition, % at 18.8 µM | 0.72% of 360,000 active | AID 624352;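 active = inhibition of the luminescence signal of 40% or more relative to plate controls, in a single-dose primary screen at 18.75 µM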
TWEAK Fn14 block – TWEAK-Fn14 signaling inhibition; TWEAK-stimulated Fn14 reporter cells, luciferase luminescence, 8 h; inhibition, % at 10 µM; 2% of 360,000 active; in the data active = inhibition above about 50%
MITF TRPM1 inh – MITF TRPM1 promoter inhibition in SK-MEL-5 cells; SK-MEL-5 TRPM1 promoter luciferase, 24 h; inhibition, % at 12.5 µM; AID 488899; 0.83% of 330,000 active;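 active = mean inhibition across replicates of 60% or more, whatever share of single replicates reaches that level; inconclusive = some that reach 60%, reason not given; inactive = mean inhibition across replicates below 60%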
EBV LMP1 NFkB – Epstein-Barr LMP1 NF-kappaB reporter inhibition. LMP1-induced NF-kappaB luciferase reporter cells, luminescence. 0.69% of 350,000 active. inhibition, % at 12.5 µM; in the data active = inhibition above about 41%; inconclusive = no clear call, values can overlap the other calls;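 note: 0% = neutral control wells and 100% = reference inhibitor control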
Mdm2-MdmX confirm – Mdm2/MdmX (human) interaction inhibition, confirmed; shares compounds with HIF-2a block; SaOS-2 split-luciferase Mdm2/MdmX complementation, luminescence; inhibition, % at 8 µM; 99% of 740 active; AID 504601;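 active = mean inhibition of the luminescence signal across two replicates at or above 26 percent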
Target sequence (O15151 whole entry, looked up): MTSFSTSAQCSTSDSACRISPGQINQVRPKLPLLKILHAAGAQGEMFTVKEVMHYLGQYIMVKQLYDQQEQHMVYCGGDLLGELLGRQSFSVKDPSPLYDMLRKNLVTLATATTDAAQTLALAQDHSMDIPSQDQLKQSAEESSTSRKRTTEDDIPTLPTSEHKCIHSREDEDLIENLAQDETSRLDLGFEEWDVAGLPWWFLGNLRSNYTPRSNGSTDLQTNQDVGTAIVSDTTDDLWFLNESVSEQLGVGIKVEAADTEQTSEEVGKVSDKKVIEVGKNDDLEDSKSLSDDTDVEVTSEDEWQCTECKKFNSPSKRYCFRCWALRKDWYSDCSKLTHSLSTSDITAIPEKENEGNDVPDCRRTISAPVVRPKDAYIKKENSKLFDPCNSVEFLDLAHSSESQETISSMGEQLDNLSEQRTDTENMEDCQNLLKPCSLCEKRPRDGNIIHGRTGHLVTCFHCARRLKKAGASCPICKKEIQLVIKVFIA
Target sequence (Q00987 whole entry, looked up): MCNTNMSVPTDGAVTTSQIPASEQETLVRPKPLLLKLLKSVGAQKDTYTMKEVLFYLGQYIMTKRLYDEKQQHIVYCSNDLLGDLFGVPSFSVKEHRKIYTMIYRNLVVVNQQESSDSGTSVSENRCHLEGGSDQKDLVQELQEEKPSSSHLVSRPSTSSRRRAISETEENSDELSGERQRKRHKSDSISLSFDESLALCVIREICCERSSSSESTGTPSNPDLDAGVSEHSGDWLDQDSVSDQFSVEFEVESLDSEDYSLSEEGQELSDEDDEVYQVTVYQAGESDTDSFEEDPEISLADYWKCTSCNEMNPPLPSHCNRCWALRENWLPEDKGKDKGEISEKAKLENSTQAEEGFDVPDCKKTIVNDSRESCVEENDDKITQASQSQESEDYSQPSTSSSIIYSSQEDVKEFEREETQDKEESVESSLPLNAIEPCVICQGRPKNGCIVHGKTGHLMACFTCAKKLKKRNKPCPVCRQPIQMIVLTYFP
HIF-2a inh conf – confirmation of HIF-2a inhibitors; shares compounds with HIF-2a block; 786-0 RCC cells, HIF-2a luciferase reporter luminescence, overnight; inhibition, % at 18.8 µM; 56% of 1,800 active; AID 651580;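 active = mean inhibition across four replicates of at least 40 percent at the single tested concentration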
HIF-1a cs – HIF-1a inhibition counter-screen for HIF-2a hits; shares compounds with HIF-2a block; MiaPaCa-2 HIF-1a luciferase reporter, desferoxamine, overnight; inhibition, % at 18.8 µM; 72% of 1,800 active;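 active = mean inhibition of the reporter signal across four replicates at the single tested dose of 50% or more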
An asterisk follows results filed as active; ? = inconclusive; nt = no result given.

SMILES	Peg3 promoter	TROY signal inh	HIF-2a block	TWEAK Fn14 block	MITF TRPM1 inh	EBV LMP1 NFkB	HIF-2a inh conf	HIF-1a cs	others
Nc1ccccc1C#Cc1ccc([N+](=O)[O-])cc1	-334	-73	-293	-23	-95	-58	nt	nt
CCOc1ccc(S(=O)(=O)N=C(c2ccccc2)N2CCOCC2)cc1	-4	21	17	23	-5	3	nt	nt
O=C(COC(=O)CCC(=O)c1ccc(F)cc1)Nc1cccc(S(=O)(=O)N2CCOCC2)c1	7	6	10	-16	-4	-24	nt	nt
O=C(/C=C/c1cccc(Cl)c1)c1ccc([N+](=O)[O-])o1	99*	76*	97*	101*	98*	-19	nt	nt	Mdm2-MdmX confirm=102*
CC(=O)Nc1ncnc2c1c(-c1ccc(Cl)cc1)nn2C(C)(C)C	28	-7	48*	5	5	18	43*	49
Cc1cc(C)c2nc(C(F)(F)F)c(C#N)c(N)c2c1	73*	22	12	70*	-20	40	nt	nt	Mdm2-MdmX confirm=83*
O=C(O)c1cc(-c2ccc(-c3ccc(F)cc3)o2)nc2ccccc12	-177	-18	-150	-7	-37	10	nt	nt
O=[N+]([O-])c1ccc(-c2ccc(/C=N/Nc3nc(N4CCCC4)nc(N4CCCC4)n3)o2)cc1	31	-2	11	-23	68*	-111	nt	nt	Mdm2-MdmX confirm=91*
Cc1ccc2nc(NNC(=O)c3ccc4c(c3)OCCO4)sc2c1	-11	10	-18	11	nt	-10	nt	nt
C#CCN(C[C@@H]1[C@@H](OC(=O)NC2CCCC2)[C@@H](OC(=O)NC2CCCC2)Cn2c(=O)ccc(=O)n21)S(=O)(=O)c1ccc(C)cc1	96*	33	97*	72*	nt	9	99*	108*
Cc1cccn2c(CNC3CCCc4ccccc43)c(C(=O)N3CCCCC3)nc12 (stereo not drawn)	18	-2	1	2	6	15	nt	nt
COC(=O)COc1ccc(/C=N/NC(=O)CN(c2ccccc2OC)S(=O)(=O)c2ccccc2)cc1	18	-12	57*	0	8	-3	74*	57*
O=C(O)C1C=CCC(C(=O)O)C1 (stereo not drawn)	-7	-17	2	3	nt	1	nt	nt
CC(OC(=O)c1ccccc1C(=O)N(C)c1ccccc1)C(=O)Nc1ccccc1[N+](=O)[O-] (stereo not drawn)	20	12	14	10	-7	0	nt	nt
Cc1nc(Sc2ccccc2)c(C#N)c(C)c1[N+](=O)[O-]	3	17	8	-23	-11	4	nt	nt
Cc1nn(-c2ccccc2)c(Cl)c1C(=O)NCC1CCCO1 (stereo not drawn)	-24	-14	-12	0	2	2	nt	nt
COc1ccc(-c2oc3c(c2C(=O)OCCO)C(OCCCO)CCC3)cc1 (stereo not drawn)	nt	-2	4	13	nt	nt	nt	nt
COc1ccccc1NC(=O)c1nc(S(=O)(=O)Cc2ccccc2)ncc1Cl	105*	72*	89*	74*	91*	1	83*	104*	Mdm2-MdmX confirm=101*
CC(=O)c1ccc2noc(-c3ccccc3)c2c1	-16	-12	-20	2	-19	-4	nt	nt
CCOc1cccc(/C=N/Nc2ccc(S(=O)(=O)N(CC)CC)cn2)c1O	39	8	26	-11	50	57*	nt	nt	Mdm2-MdmX confirm=91*
CCOC(=O)C(CCCOc1ccc(C(C)CC)cc1)C(=O)OCC (stereo not drawn)	-2	15	70*	37	-2	9	73*	69*
Cc1ccc(NC(=O)c2cccc(S(=O)(=O)N(C)C3CCCCC3)c2)nc1	14	9	5	5	10	5	nt	nt
O=C(CC1C[C@H](C(=O)N2CCOCC2)[C@@]2(CCC3CCCC3)c3[nH]c4ccccc4c3CCN2C1=O)NCCN1CCOCC1 (stereo partly drawn)	3	7	4	0	2	12	nt	nt
Cn1c(COc2cccc3ccccc23)nnc1SCC(=O)OC1CCCCC1	6	8	67*	6	-5	-1	28	-4
COC(=O)CCS(=O)(=O)c1nc(-c2ccccc2)cc(C(F)(F)F)n1	107*	12	88*	91*	94*	-37	99*	107*	Mdm2-MdmX confirm=103*
SMILES	Peg3 promoter	TROY signal inh	HIF-2a block	TWEAK Fn14 block	MITF TRPM1 inh	EBV LMP1 NFkB	HIF-2a inh conf	HIF-1a cs	others
C#CCN(C[C@@H]1[C@@H](OC(=O)Nc2cccs2)[C@@H](OC(=O)Nc2cccs2)Cn2c(=O)ccc(=O)n21)S(=O)(=O)c1ccc(C)cc1	96*	73*	97*	108*	nt	-38	96*	108*
O=[N+]([O-])c1ccc(O)c(Nc2c([N+](=O)[O-])ccc3nonc23)c1	26	26	12	3	20	8	nt	nt
O=C(N/N=C/c1ccccc1)c1ccco1	-133	-60	-187	0	-66	-8	nt	nt
Cc1cccc(C=NOCCc2ccccc2)n1	-232	-70	-219	2	-68	-25	nt	nt
CCC(C)c1ccc(OCc2ccc(C(=O)O)o2)cc1 (stereo not drawn)	41	-97	55*	3	5	6	33	-66
COc1ccc(/C=N/NC(=O)c2cccc([N+](=O)[O-])c2)c2ccccc12	21	1	57*	-12	14	7	1	24
O=C(NCCCN1CCCC1=O)c1cc2nc(-c3ccco3)cc(C(F)(F)F)n2n1	19	-13	4	27	-1	-4	nt	nt
CCOc1ccc(C(=O)Nc2nnc(SCC(=O)NCC3CCCO3)s2)cc1 (stereo not drawn)	21	36	55*	69*	48	61*	59*	-1
COc1ccc(S(=O)(=O)Nc2ccc3c(c2)C(=O)N([C@H](C)CO)C[C@H](C)[C@@H](CN(C)S(C)(=O)=O)O3)cc1	0	1	-1	1	-2	-7	nt	nt
Cc1cc(C(C)(C)C)ccc1OCCCCN1CCCC1	-7	7	8	-4	5	-7	nt	nt
CN(C)CC(=O)c1ccc(-c2ccccc2)cc1	4	-10	29	14	-7	4	nt	nt
CC(C)[C@H](N)C(=O)N[C@H]1CCC2C3CC=C4C[C@@H](O)CC[C@]4(C)C3CC[C@@]21C (stereo partly drawn)	92*	-27	55*	-46	nt	-26	2	90*
Cc1ccc(S(=O)(=O)N(C(=N)N)c2nc(N(C)C)nc(N(C)C)n2)cc1	21	6	18	8	0	9	nt	nt
CC1(C(=O)NCC2CC2)Cc2c(-c3cccc(C(F)(F)F)c3)ccnc2O1 (stereo not drawn)	31	9	22	5	nt	nt	nt	nt
CCC(NC(=S)NCc1ccc(F)cc1)c1ccc(C(C)C)cc1 (stereo not drawn)	44	45	4	6	16	-1	nt	nt
COC(=O)c1ccc(NC(=O)c2nc(S(=O)(=O)Cc3cccc(C)c3)ncc2Cl)cc1	99*	76*	92*	72*	94*	20	75*	94*	Mdm2-MdmX confirm=103*
